From PubChem BioAssay (NCATS)
Values joined by “and” are separate entries in the source; they are usually repeats but may differ in a detail not shown here. Identical values can stand only once. Records with an inconclusive call do not appear. A call without a number means that no potency is given here. More than one record can exist for a structure, and the calls need not agree. Active and inactive are the calls of the source. Calls follow the shape of the dose curve; as a rule, active = well fitted curve in the direction sought with a large enough effect; inconclusive = small, poorly fitted or top-dose-only effect, or another doubt; inactive = no such curve, though single readings can be large; an effect the other way counts as inactive or inconclusive.

Legend:
MKL-2 = assay: qHTS assay to identify novel small-molecules to repurpose for Merkel cell carcinoma treatment (AID 1296009); details: MCC and control cell lines, CellTiter-Glo viability, 72 h; series mostly up to 46 µM; also: nearly all actives have a fitted effect of over 60% in size
Procedure, shortened: (§1)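 Cell viability measured by CellTiter-Glo following 72 hr compound treatment at 37 degree celsius, with NPC and MIPE libraries tested in 8- and 11-point concentration series.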

C33A = assay: Primary qHTS to identify gynecologic anti-cancer compounds using libraries of approved drugs and bioactive compounds (AID 1345084); details: Gynecologic cancer cell panel viability, ATPlite luminescence, 48 h; series mostly up to 57.5 µM; also: nearly all actives have a fitted effect of over 55% in size
Procedure, shortened: (§2)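 Cell viability after 48 h drug treatment, ATPlite luminescence readout; five doses.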

CAOV3 = assay: as above; details: Gynecologic cancer cell panel viability, ATPlite luminescence, 48 h; series mostly up to 57.5 µM
Procedure, shortened: as §2

CASKI = assay: as above; details: Gynecologic cancer cell panel viability, ATPlite luminescence, 48 h; series mostly up to 57.5 µM
Procedure, shortened: as §2

Hek293T = assay: as above; details: Gynecologic cancer cell panel viability, ATPlite luminescence, 48 h, control line for the selectivity index; series mostly up to 57.5 µM
Procedure, shortened: as §2

JEG-3 = assay: as above; details: Gynecologic cancer cell panel viability, ATPlite luminescence, 48 h; series mostly up to 57.5 µM
Procedure, shortened: as §2

OV90 = assay: as above; details: Gynecologic cancer cell panel viability, ATPlite luminescence, 48 h; series mostly up to 57.5 µM
Procedure, shortened: as §2

Tov112D = assay: as above; details: Gynecologic cancer cell panel viability, ATPlite luminescence, 48 h; series mostly up to 57.5 µM
Procedure, shortened: as §2

MCC-13 = assay: qHTS assay to identify novel small-molecules to repurpose for Merkel cell carcinoma treatment (AID 1296009); details: MCC and control cell lines, CellTiter-Glo viability, 72 h; series mostly up to 46 µM; also: nearly all actives have a fitted effect of over 60% in size
Procedure, shortened: as §1

MCC-26 = assay: as above; details: MCC and control cell lines, CellTiter-Glo viability, 72 h; series mostly up to 46 µM
Procedure, shortened: as §1

MKL-1 = assay: as above; details: MCC and control cell lines, CellTiter-Glo viability, 72 h; series mostly up to 46 µM
Procedure, shortened: as §1

UISO = assay: as above; details: MCC and control cell lines, CellTiter-Glo viability, 72 h; series mostly up to 46 µM
Procedure, shortened: as §1

Es-2 = assay: Primary qHTS to identify gynecologic anti-cancer compounds using libraries of approved drugs and bioactive compounds (AID 1345084); details: Gynecologic cancer cell panel viability, ATPlite luminescence, 48 h; series mostly up to 57.5 µM; also: nearly all actives have a fitted effect of over 55% in size
Procedure, shortened: as §2

HeLa = assay: as above; details: Gynecologic cancer cell panel viability, ATPlite luminescence, 48 h; series mostly up to 57.5 µM
Procedure, shortened: as §2

PA-1 = assay: as above; details: Gynecologic cancer cell panel viability, ATPlite luminescence, 48 h; series mostly up to 57.5 µM
Procedure, shortened: as §2

SKOV3 = assay: as above; details: Gynecologic cancer cell panel viability, ATPlite luminescence, 48 h; series mostly up to 57.5 µM
Procedure, shortened: as §2

Tov-21-G = assay: as above; details: Gynecologic cancer cell panel viability, ATPlite luminescence, 48 h; series mostly up to 57.5 µM
Procedure, shortened: as §2

WaGa = assay: qHTS assay to identify novel small-molecules to repurpose for Merkel cell carcinoma treatment (AID 1296009); details: MCC and control cell lines, CellTiter-Glo viability, 72 h; series mostly up to 46 µM; also: nearly all actives have a fitted effect of over 60% in size
Procedure, shortened: as §1
Potency is read from the fitted curve at half-maximal effect.

| Structure (SMILES) | Potency (MKL-2) | Potency (C33A) | Potency (CAOV3) | Potency (CASKI) | Potency (Hek293T) | Potency (JEG-3) | Potency (OV90) | Potency (Tov112D) | Potency (MCC-13) | Potency (MCC-26) | Potency (MKL-1) | Potency (UISO) | Potency (Es-2) | Potency (HeLa) | Potency (PA-1) | Potency (SKOV3) | Potency (Tov-21-G) | Potency (WaGa) |
| --- | --- | --- | --- | --- | --- | --- | --- | --- | --- | --- | --- | --- | --- | --- | --- | --- | --- | --- |
| CC(=O)O[C@@]12CO[C@@H]1C[C@H](O)[C@@]1(C)C(=O)[C@H](O)C3=C(C)[C@@H](OC(=O)[C@H](O)[C@@H](NC(=O)OC(C)(C)C)c4ccccc4)C[C@@](O)([C@@H](OC(=O)c4ccccc4)[C@H]21)C3(C)C | inactive | inactive | inactive | inactive | inactive | inactive | inactive | inactive | – | – | – | – | – | – | – | – | – | – |
| CCN(CC)CCSC(=O)C(c1ccccc1)c1ccccc1 | – | inactive | inactive | inactive | inactive | inactive | inactive | inactive | inactive | inactive | inactive | inactive | inactive | inactive | inactive | inactive | inactive | – |
| CCN(CC)CCCC(C)Nc1c2ccc(Cl)cc2nc2ccc(OC)cc12 (configuration not stated) | 3.35 µM (active) | 12.6 µM (active) and inactive | 3.98 µM (active) | – | – | – | 8.91 µM (active) | inactive | 23.7 µM (active) | – | 15 µM (active) | – | inactive | inactive | – | – | – | 26.6 µM (active) |
| C[C@H](NC(CCc1ccccc1)C(=O)O)C(=O)N1CCC[C@H]1C(=O)O (some centres not stated) | inactive | inactive | inactive | inactive | inactive | inactive | inactive | inactive | inactive | – | inactive | inactive | – | inactive | inactive | inactive | inactive | inactive |
| NC1[C@H]2CN(c3nc4c(cc3F)c(=O)c(C(=O)O)cn4-c3ccc(F)cc3F)C[C@@H]12 (some centres not stated) | – | – | – | inactive | – | inactive | inactive | inactive | – | inactive | – | 26.6 µM (active) | – | – | – | – | – | 21.1 µM (active) |
| OCc1cc(C(O)CNCCCCCCOCCCCc2ccccc2)ccc1O (configuration not stated) | – | inactive | 22.4 µM (active) | inactive | – | inactive | – | inactive | inactive | – | inactive | – | inactive | inactive | – | – | inactive | inactive |
| CC1=C(CC(=O)O)c2cc(F)ccc2/C1=C\c1ccc(S(C)=O)cc1 (configuration not stated) | – | inactive | inactive | inactive | inactive | inactive | inactive | inactive | – | – | – | – | inactive | inactive | inactive | inactive | inactive | – |
| Cc1cc(N)c2ccccc2[n+]1CCCCCCCCCC[n+]1c(C)cc(N)c2ccccc21 | – | inactive | 14.1 µM (active) | – | – | inactive | – | inactive | – | – | – | – | inactive | inactive | 22.4 µM (active) | – | – | – |
| Nc1ncnc2c1ncn2[C@@H]1O[C@H](CO)[C@@H](O)[C@H]1O | – | inactive | – | inactive | inactive | inactive | inactive | inactive | inactive | inactive | inactive | inactive | inactive | inactive | inactive | inactive | inactive | – |
| COC(=O)C1=C(C)NC(C)=C(C(=O)OC)C1c1ccccc1[N+](=O)[O-] | 23.7 µM (active) | inactive | inactive | inactive | inactive | inactive | inactive | inactive | inactive | inactive | – | – | inactive | – | inactive | inactive | inactive | – |
| O=C1Nc2ccc(Cl)cc2[C@@](C#CC2CC2)(C(F)(F)F)O1 | – | inactive | inactive | inactive | inactive | inactive | inactive | inactive | – | inactive | – | – | inactive | inactive | inactive | inactive | inactive | – |
| CN(C)CCCN1c2ccccc2Sc2ccc(Cl)cc21 | – | – | – | – | – | – | – | – | – | – | 23.7 µM (active) | – | – | – | – | – | – | 26.6 µM (active) |
| CNCCCC1c2ccccc2C=Cc2ccccc21 | 21.1 µM (active) | inactive | – | – | – | inactive | – | – | inactive | inactive | – | inactive | – | inactive | – | inactive | – | – |
| C[C@]12CC[C@@H]3c4ccc(O)cc4CC[C@H]3[C@@H]1CC[C@@H]2OC(=O)CCC1CCCC1 | inactive | inactive | – | inactive | inactive | inactive | inactive | inactive | inactive | – | inactive | inactive | inactive | 10 µM (active) and 20 µM (active) | inactive | inactive | inactive | inactive |
| CC(=O)Oc1c(C)c(C)c2c(c1C)CC[C@@](C)(CCC[C@H](C)CCC[C@H](C)CCCC(C)C)O2 | – | inactive | inactive | inactive | inactive | inactive | inactive | inactive | – | – | – | – | inactive | inactive | inactive | inactive | inactive | – |
| CN(C)CCC=C1c2ccccc2CCc2ccccc21 | – | inactive | inactive | inactive | – | inactive | – | inactive | inactive | inactive | inactive | inactive | inactive | inactive | inactive | inactive | inactive | – |
| COCCOC(=O)C1=C(C)NC(C)=C(C(=O)OC/C=C/c2ccccc2)C1c1cccc([N+](=O)[O-])c1 (configuration not stated) | – | – | – | – | – | inactive | inactive | inactive | – | inactive | 21.1 µM (active) | – | inactive | inactive | – | – | inactive | – |
| Cc1c(O)cccc1C(=O)N[C@@H](CSc1ccccc1)[C@H](O)CN1C[C@H]2CCCC[C@H]2C[C@H]1C(=O)NC(C)(C)C | – | – | inactive | inactive | inactive | inactive | inactive | inactive | – | inactive | – | – | inactive | inactive | inactive | – | inactive | – |
| COc1ccccc1O | inactive | inactive | inactive | inactive | inactive | inactive | inactive | inactive | inactive | – | inactive | inactive | inactive | inactive | inactive | inactive | inactive | inactive |
